# Test results reported in PubChem BioAssay (Tox21).
# “And” between values parts separate entries of the source, which are not always exact repeats. Equal entries are not always repeated. Inconclusive results are not listed. A call without a number means that no potency is given here. The source holds several records for some structures; these can differ, active in one and inactive in another. The source made the active and inactive calls. Unless noted, the call rests on the fitted dose curve; in most records, active means well fitted curve in the direction sought with a large enough effect in the repeat runs; inconclusive means weak or mixed curves; inactive means no such curve, though single readings can be large; an effect the other way counts as inactive or inconclusive.
# Experiments:
# [1] = qHTS assay to identify small molecule antagonists of the glucocorticoid receptor (GR) signaling pathway - cell viability counter screen (AID 720693); further: nearly all actives have a fitted effect of over 55% in size; further: potency means the concentration at half of the fitted maximal effect
# [2] = qHTS assay for identifying genotoxic compounds that show differential cytotoxicity against isogenic chicken DT40 cell lines with known DNA damage response pathways - wild type cell line (AID 743012); further: nearly all actives have a fitted effect of over 60% in size; further: potency means the concentration at half of the fitted maximal effect
# How it was run: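 300 wt DT40 cells/well; cpd (DMSO) pintool-transferred after ~0.5 h at 37 C/5% CO2; 40 h incubation; CellTiter-Glo added, 30 min RT; luminescence read.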
# [3] = qHTS assay for identifying genotoxic compounds that show differential cytotoxicity against isogenic chicken DT40 cell lines with known DNA damage response pathways - Rev3 mutant cell line (AID 743014); further: nearly all actives have a fitted effect of over 55% in size; further: potency means the concentration at half of the fitted maximal effect
# [4] = qHTS assay for identifying genotoxic compounds that show differential cytotoxicity against isogenic chicken DT40 cell lines with known DNA damage response pathways - Rad54/Ku70 mutant cell line (AID 743015); further: nearly all actives have a fitted effect of over 60% in size; further: potency means the concentration at half of the fitted maximal effect
# [5] = qHTS assay to identify small molecule antagonists of the androgen receptor (AR) signaling pathway - cell viability counter screen (AID 743033; further: nearly all actives have a fitted effect of over 45% in size; further: potency means the concentration at half of the fitted maximal effect)
# [6] = qHTS assay to identify small molecule antagonists of the androgen receptor (AR) signaling pathway using the MDA cell line - cell viability counter screen (AID 743041; further: nearly all actives have a fitted effect of over 45% in size; further: potency means the concentration at half of the fitted maximal effect)
# How it was run: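 In this qHTS counter assay, fluorescence intensity after CellTiter-Fluor addition indicated viability of MDA-kb2 AR-luc cells given compounds and R1881 for 16 h at 37C.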
# [7] = molecular target: Androgen receptor (Homo sapiens) (UniProt P10275); experiment: qHTS assay to identify small molecule antagonists of the androgen receptor (AR) signaling pathway (AID 743035; active means well fitted inhibition curve with a large enough effect in the signal ratio in the repeat runs, not every such curve was filed as active; the % refers to the signal ratio; further: potency means the concentration at half of the fitted maximal effect)
# Androgen receptor (Homo sapiens), sequence (P10275 whole entry, looked up): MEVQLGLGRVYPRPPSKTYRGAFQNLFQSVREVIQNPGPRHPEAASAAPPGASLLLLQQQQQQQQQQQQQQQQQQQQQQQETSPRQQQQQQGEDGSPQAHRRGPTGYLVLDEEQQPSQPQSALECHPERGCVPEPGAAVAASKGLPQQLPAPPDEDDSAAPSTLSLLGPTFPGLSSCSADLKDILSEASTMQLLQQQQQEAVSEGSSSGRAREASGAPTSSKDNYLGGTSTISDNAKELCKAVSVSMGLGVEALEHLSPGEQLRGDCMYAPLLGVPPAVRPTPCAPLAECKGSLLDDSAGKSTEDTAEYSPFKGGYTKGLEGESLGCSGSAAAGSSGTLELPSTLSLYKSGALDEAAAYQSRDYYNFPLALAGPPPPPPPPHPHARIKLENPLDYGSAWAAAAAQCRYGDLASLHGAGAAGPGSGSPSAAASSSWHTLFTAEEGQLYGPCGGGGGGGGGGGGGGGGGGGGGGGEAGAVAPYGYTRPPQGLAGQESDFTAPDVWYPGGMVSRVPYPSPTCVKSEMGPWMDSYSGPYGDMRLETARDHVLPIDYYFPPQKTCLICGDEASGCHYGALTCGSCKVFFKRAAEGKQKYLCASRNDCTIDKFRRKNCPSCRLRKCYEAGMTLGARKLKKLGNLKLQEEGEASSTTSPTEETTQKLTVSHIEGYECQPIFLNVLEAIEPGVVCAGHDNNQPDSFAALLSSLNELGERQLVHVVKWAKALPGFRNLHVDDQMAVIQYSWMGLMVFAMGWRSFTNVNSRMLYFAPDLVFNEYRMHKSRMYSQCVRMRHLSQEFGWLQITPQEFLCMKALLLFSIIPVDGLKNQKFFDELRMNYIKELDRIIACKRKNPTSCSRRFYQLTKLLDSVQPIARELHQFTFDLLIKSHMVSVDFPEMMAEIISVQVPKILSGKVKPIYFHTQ
# How it was run: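 In this cell-based reporter screen, compounds were tested in concentration series against R1881-activated HEK293 cells expressing beta-lactamase under UAS control; after 16 h at 37C, FRET substrate was added and fluorescence read 2 h later.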
# [8] = molecular target: Androgen receptor (Homo sapiens) (UniProt P10275); experiment: qHTS assay to identify small molecule agonists of the androgen receptor (AR) signaling pathway (AID 743036; active means well fitted activation curve with a large enough effect in the signal ratio in the repeat runs, with a control signal flat, not every such curve was filed as active; the % refers to the signal ratio)
# How it was run: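 Beta-lactamase under UAS control, stably integrated in HEK293 GripTite cells, reports receptor activation. After 16 h compound treatment, cells received FRET substrate for 2 h at room temperature before fluorescence reading.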
# [9] = molecular target: Androgen receptor (Homo sapiens) (UniProt P10275); experiment: qHTS assay to identify small molecule agonists of the androgen receptor (AR) signaling pathway using the MDA cell line (AID 743040; further: nearly all actives have a fitted effect of over 20% in size; further: potency means the concentration at half of the fitted maximal effect)
# How it was run: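 Cell-based luciferase reporter: MDA-kb2, MMTV promoter (AR + GR response elements). 16 h compound exposure at 37C; ONE-Glo, 30 min RT, luminescence.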
# [10] = molecular target: Androgen receptor (Homo sapiens) (UniProt P10275); experiment: qHTS assay to identify small molecule antagonists of the androgen receptor (AR) signaling pathway using the MDA cell line (AID 743042; further: nearly all actives have a fitted effect of over 55% in size; further: potency means the concentration at half of the fitted maximal effect)
# How it was run: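 MDA-kb2 cells (human breast carcinoma, stably carrying an MMTV-luciferase reporter responsive to AR and GR) were plated at 3,000 cells/well and preincubated 5 hr at 37C, then given compound plus R1881 agonist for 16 h. ONE-Glo luminescence was read.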
SMILES,Potency [1],Potency [2],Potency [3],Potency [4],Potency [5],Potency [6],Potency [7],outcome [8],Potency [9],Potency [10]
Nc1cc([N+](=O)[O-])ccc1C(=O)O,inactive,inactive,inactive,inactive,inactive,inactive,–,–,–,–
CCCCCC=O,inactive,inactive,inactive,inactive,inactive,inactive,–,–,–,–
C=CN1CCCC1=O,inactive,inactive,inactive,inactive,inactive,inactive,–,–,–,–
CC(C)[N+](C)(CCOC(=O)C1c2ccccc2Oc2ccccc21)C(C)C,inactive,inactive,inactive,inactive,inactive,inactive,–,–,–,–
COC(=O)c1ccc(C)cc1,inactive,inactive,inactive,inactive,inactive,inactive,–,–,–,–
COc1cc([C@H]2Oc3cc([C@H]4Oc5cc(O)cc(O)c5C(=O)[C@@H]4O)ccc3O[C@@H]2CO)ccc1O,inactive,inactive,inactive,29.8 µM (active) and 48.4 µM (active),inactive,inactive,–,–,–,–
c1ccc2cc3ccccc3cc2c1,inactive,inactive,inactive,inactive,inactive,inactive,–,–,–,–
CCOC(=O)C(C)Oc1ccc(Oc2cnc3cc(Cl)ccc3n2)cc1 (centres undefined),inactive,40.5 µM (active),inactive and 40.5 µM (active),inactive and 45.5 µM (active),inactive,inactive,–,–,–,–
[O-]/[N+](=N\O)c1ccccc1,inactive,inactive,inactive,inactive,inactive,inactive,–,–,–,–
c1ccc2c(c1)ccc1ncccc12,inactive,inactive,inactive,inactive,inactive,inactive,inactive,inactive,inactive,–
CCC/C=C/C=O,inactive,inactive,inactive,inactive,inactive,inactive,inactive,–,–,inactive
CN(C)C,inactive,inactive,inactive,inactive,inactive,inactive,–,–,–,–
OC[C@H]1O[C@@H]2O[C@H]3[C@H](O)[C@@H](O)[C@@H](O[C@H]4[C@H](O)[C@@H](O)[C@@H](O[C@H]5[C@H](O)[C@@H](O)[C@@H](O[C@H]6[C@H](O)[C@@H](O)[C@@H](O[C@H]7[C@H](O)[C@@H](O)[C@@H](O[C@H]1[C@H](O)[C@H]2O)O[C@@H]7CO)O[C@@H]6CO)O[C@@H]5CO)O[C@@H]4CO)O[C@@H]3CO,inactive,inactive,inactive,inactive,inactive,inactive,–,–,–,–
CC(=O)O[C@]1(C(C)=O)CC[C@H]2[C@@H]3C=C(C)C4=CC(=O)CC[C@]4(C)[C@H]3CC[C@@]21C,inactive,11.4 µM (active) and 13.7 µM (active),12.7 µM (active) and 17.2 µM (active),15.4 µM (active),inactive,inactive,–,–,–,–
Cc1ccc(C(C)(C)C)cc1,inactive,inactive,inactive,inactive,inactive,inactive,–,–,–,–
CC(=O)O[C@]1(C(C)=O)CC[C@H]2[C@@H]3C=C(Cl)C4=CC(=O)CC[C@]4(C)[C@H]3CC[C@@]21C,inactive,10.6 µM (active) and 27.3 µM (active),11.9 µM (active),18.8 µM (active),inactive,inactive,–,–,–,–
C=CCOC(=O)C(=C)C,inactive,inactive,inactive,inactive,inactive,inactive,–,–,–,–
CCC(Cc1c(I)cc(I)c(N)c1I)C(=O)O (centres undefined),inactive,inactive,inactive,inactive,inactive,inactive,–,–,–,–
C[C@]12CC[C@@H]3c4ccc(O)cc4CC[C@H]3[C@@H]1CC[C@@H]2O,24.5 µM (active),29.8 µM (active) and 61.1 µM (active),23.7 µM (active) and 54.4 µM (active) and 54.5 µM (active),26.6 µM (active) and 54.5 µM (active),inactive,inactive,–,–,–,–
C=C1C[C@H]2[C@@H]3C=C(C)C4=CC(=O)CC[C@]4(C)[C@H]3CC[C@]2(C)[C@@]1(OC(C)=O)C(C)=O,inactive,7.5 µM (active) and 14 µM (active),8.41 µM (active) and 14 µM (active),10.6 µM (active) and 17.6 µM (active),inactive,inactive,1.77 µM (active),inactive,47.3 nM (active) and 27.9 nM (active),inactive
CN(Cc1cnc2nc(N)nc(N)c2n1)c1ccc(C(=O)N[C@@H](CCC(=O)O)C(=O)O)cc1,inactive,9.4 nM (active) and 1.7 nM (active),11.9 nM (active) and 1.7 nM (active),13.3 nM (active) and 1.7 nM (active),0.0756 µM (active),inactive,–,inactive,inactive,inactive
CCCCCCOCCOCCO,inactive,inactive,inactive,inactive,inactive,inactive,–,–,–,–
CCc1cccc2c3c([nH]c12)C(CC)(CC(=O)O)OCC3 (centres undefined),inactive,inactive,inactive,inactive,inactive,inactive,inactive,inactive,inactive,inactive
O=Cc1ccccc1C=O,23.9 µM (active) and 4.36 µM (active),7.5 µM (active) and 2.73 µM (active),8.41 µM (active) and 2.17 µM (active),11.9 µM (active) and 2.43 µM (active),inactive,24.3 µM (active),–,–,inactive,8.63 µM (active)
Nc1ccc(O)c(N)c1,inactive,24.3 µM (active),inactive and 27.3 µM (active),27.3 µM (active),inactive,–,–,–,–,–
ClC/C=C/CCl,inactive,inactive,inactive,inactive,inactive,inactive,–,–,–,–

SMILES,Potency [1],Potency [2],Potency [3],Potency [4],Potency [5],Potency [6],Potency [7],outcome [8],Potency [9],Potency [10]
Cc1ccc(S(=O)(=O)O)cc1C,inactive,inactive,inactive,inactive,inactive,inactive,–,–,–,–
C=C[C@H]1CN2CC[C@H]1C[C@H]2[C@H](O)c1ccnc2ccc(OC)cc12,inactive,13.3 µM (active) and 8.41 µM (active) and 54.5 µM (active),23.7 µM (active) and 13.3 µM (active) and 27.3 µM (active),26.6 µM (active) and 13.3 µM (active) and 27.3 µM (active),inactive,inactive,–,–,–,–
Oc1c(Cl)ccc(Cl)c1Cl,inactive,inactive,inactive,inactive,inactive,inactive,–,–,–,–
C=C[C@H]1CN2CC[C@H]1C[C@@H]2[C@@H](O)c1ccnc2ccc(OC)cc12,inactive,29.8 µM (active),47.8 µM (active),29.8 µM (active) and 60.1 µM (active),inactive,inactive,–,–,–,–
O=C1CCc2ccccc2O1,inactive,inactive,inactive,inactive,inactive,inactive,–,–,–,–
CC1(C)OC(=O)NC1=O,inactive,inactive,inactive,inactive,inactive,inactive,–,–,–,–
C=CCNCC=C,inactive,inactive,inactive,inactive,inactive,inactive,–,–,–,–
O=C(O)c1ccc(O)cc1,inactive,inactive,inactive,inactive,inactive,inactive,–,–,–,–
C1COCCN1,inactive,inactive,inactive,inactive,inactive,inactive,–,–,–,–
Cc1ccc([N+](=O)[O-])c(C)c1,inactive,inactive,inactive,inactive,inactive,inactive,–,–,–,–
COc1ccc(C(=O)c2ccccc2O)c(O)c1,inactive,inactive,inactive,inactive,inactive,inactive,–,–,–,–
CC1=CC(C)(C)Nc2ccccc21,inactive,inactive and 66.8 µM (active),inactive,inactive,inactive,inactive,–,–,–,–
C=CC(=O)OCCCC,inactive,inactive,inactive,inactive,inactive,inactive,–,–,–,–
O=[Se](O)O,inactive,433 nM (active) and 5.23 µM (active),–,244 nM (active) and 2.34 µM (active),inactive,–,–,–,–,–
C=CC(C)(O)CCC=C(C)C (centres undefined),inactive,inactive,inactive,inactive,inactive,inactive,–,–,–,–
NCCN,inactive,–,–,–,inactive,inactive,–,–,–,–
CCCCCCCCCCCCO,inactive,inactive,–,inactive,inactive,inactive,–,–,–,–
O=C(CCCN1CCC(O)(c2ccc(Cl)cc2)CC1)c1ccc(F)cc1,inactive,5.96 µM (active) and 7.7 µM (active),–,5.96 µM (active) and 1.72 µM (active),inactive,inactive,–,–,–,–
[Na+],inactive,inactive,inactive,inactive,inactive,inactive,–,–,–,–
C=CCCCCCCCCCC,inactive,inactive,inactive,inactive,inactive,inactive,–,–,–,–
C/C=C/C(=O)N(CC)c1ccccc1C,inactive,54.5 µM (active),–,inactive and 48.6 µM (active),inactive,inactive,–,–,–,–
CCCCCCCC/C=C\CCCCCCCC(=O)O,inactive,inactive,–,inactive,inactive,inactive,–,–,–,–
CC(=O)[C@@]1(O)CC[C@H]2[C@@H]3C[C@H](C)C4=CC(=O)C=C[C@]4(C)[C@@]3(F)[C@@H](O)C[C@@]21C,inactive,inactive,–,43.3 µM (active),inactive,inactive,–,–,–,–
Nc1ccc(N)c(Cl)c1,inactive,68.5 µM (active) and inactive,–,inactive,–,–,–,–,–,–
CCCN1C=CN(C)C1,inactive,inactive,inactive,inactive,inactive,inactive,–,–,–,–
O=C1OC2(c3ccccc31)c1cc(I)c(O)c(I)c1Oc1c2cc(I)c(O)c1I,–,inactive and 9.33 µM (active),27.6 µM (active) and 11.7 µM (active),17.4 µM (active) and 10.5 µM (active),inactive,–,–,–,–,–
